CYP2C9 activ: activators of human CYP2C9; recombinant CYP2C9, luciferin-H conversion, luminescence; stronger effect = higher value; factor 1 = untreated enzyme, 0 = blocked; P11712; activation factor at 5 µM; actives 1.4% (n = 96,000);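 active = activation factor of 2 or more for CYP2C9 at a 5 µM dose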;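 note: 0 = sulfaphenazole-blocked wells and 1 = vehicle-only wells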
Target sequence (P11712 whole entry, looked up): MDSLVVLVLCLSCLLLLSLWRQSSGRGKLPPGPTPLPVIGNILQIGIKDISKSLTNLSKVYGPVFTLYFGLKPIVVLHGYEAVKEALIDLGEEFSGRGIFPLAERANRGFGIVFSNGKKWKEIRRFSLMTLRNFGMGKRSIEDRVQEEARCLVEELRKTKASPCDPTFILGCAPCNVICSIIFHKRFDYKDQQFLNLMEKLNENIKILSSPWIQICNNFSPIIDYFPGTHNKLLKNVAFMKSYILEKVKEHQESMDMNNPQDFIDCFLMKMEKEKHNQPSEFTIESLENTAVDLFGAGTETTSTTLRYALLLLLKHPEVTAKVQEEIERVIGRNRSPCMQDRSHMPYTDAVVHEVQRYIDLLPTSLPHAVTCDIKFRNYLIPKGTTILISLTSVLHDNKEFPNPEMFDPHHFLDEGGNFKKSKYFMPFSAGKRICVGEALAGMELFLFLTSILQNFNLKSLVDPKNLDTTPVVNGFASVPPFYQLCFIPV
PLAP activator: human PLAP activation; purified PLAP enzyme, luminescent substrate read-out; stronger effect = higher value; activation fold at 20 µM; actives 1.2% (n = 96,000); AID 696; in the data active = activation fold above about 2
CYP2C19 activ: activators of human cytochrome P450 2C19. P33261. recombinant CYP2C19, luciferin-H EGE luminescence; stronger effect = higher value; 0 = fully inhibited enzyme, 1 = untreated enzyme. activation factor at 5 µM. 96,000 tested, under 10 active;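 active = activation factor of at least 2 at 5 µM in the primary screen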;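 note: 0 = wells with 2.5 mM tranylcypromine and 1 = vehicle-only wells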
CYP2C9 inh: inhibitors of human CYP2C9. inhibition, % at 5 µM. P11712. CYP2C9 Supersomes, luciferin-H conversion, luminescence. actives 20% (n = 96,000);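 active = blocking of liver enzyme CYP2C9 beyond about 50% at 5 µM, limit read from the data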
CYP2C19 inh: human CYP2C19 inhibition | CYP2C19 Supersomes, luciferin-H EGE luminescence, 30 min | P33261 | inhibition, % at 5 µM | actives 21% (n = 96,000);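 active = CYP2C19 inhibition above a set limit at 5 µM in the primary screen, cut at about 50% in these data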;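 note: plate controls were negative control wells for no effect and 2.5 mM tranylcypromine positive control for full effect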
* = called active by the depositor. Rows were chosen to be rich in hits. Some 31% of all compounds tested hit in one or more screens of this group.

SMILES	CYP2C9 activ	PLAP activator	CYP2C19 activ	CYP2C9 inh	CYP2C19 inh
O=C(CN1C(=O)C2CC=CCC2C1=O)NCc1ccc2c(c1)OCO2 (stereo not given)	1.1	1.1	1.1	-8	-8
CCOc1ncccc1C(=O)OCC(=O)Nc1cc(C)ccc1C	0.6	0.9	0.7	39	26
Cc1ccc(-c2nnc(-c3ccncc3)n2-c2ccc(C)cc2)cc1	0.8	1	0.6	20	38
N#Cc1c2n(c3c(=O)n(CC(=O)c4ccc(Br)cc4)cnc13)CCCC2	0.9	1	0.5	14	53*
CN(C)S(=O)(=O)c1cccc(C(=O)OCC(=O)NCc2ccccc2)c1	1	0.9	1.1	3	-7
CCOc1ccc(N(C(C)C(=O)NCc2ccco2)S(C)(=O)=O)cc1 (stereo not given)	0.5	2*	0.2	54*	78*
Cc1cccc(NC(=O)C(C)Oc2ccccc2C)n1 (stereo not given)	0.4	0.9	0.1	61*	85*
O=C(NCc1cccs1)c1cc(-c2cccc(Cl)c2)on1	1.2	0.9	0.9	-22	11
O=C(CN(C(=O)Cn1nnc(-c2cccs2)n1)c1ccc2c(c1)OCCO2)NCc1ccccc1	0	2.1*	0.4	96*	60*
O=C(CSc1ncn[nH]1)Nc1c(F)cc(F)cc1Br	1	2.1*	0.8	-2	16
CCOc1ccc(NC(=O)CN2CCN(CC(=O)Nc3ccc4c(c3)OCCO4)CC2)cc1	0.8	1.1	0.7	17	34
O=C(CSc1nc2c(c(=O)[nH]1)CCC2)Nc1cccc(Cl)c1	0.5	1	0.8	46	20
COc1ccc(-c2ccc(-c3noc(-c4ccccc4F)n3)c(OC)n2)cc1	0.9	0.9	1	8	1
COc1ccc(Cl)cc1NC(=O)CSc1nnc(COc2ccccc2)n1N	1.6	1.1	0.6	-58	44
Cc1cc(C)n(CCc2nc(-c3ccc(C)o3)cs2)n1	0.9	1.1	0.8	13	19
COC(=O)c1cccc(NC(=O)C2COc3ccccc3O2)c1C (stereo not given)	0.7	0.9	0.4	28	64*
CC(C)C(C)(C#N)NC(=O)CSc1nc2scc(-c3ccco3)c2c(=O)n1-c1ccccc1 (stereo not given)	0.5	1.6	0.8	55*	24
CN(C)CCCN1C(=O)C(=O)/C(=C(/O)c2ccccc2)C1c1ccccn1 (stereo not given)	1.1	0.9	1	-5	0
COC(=O)c1[nH]c2cc(OC)c(OC)cc2c1NC(=O)c1cccc(OC)c1	0.4	1.6	0.9	59*	6
Cc1cc(C)n(-c2nc3c(c(=O)[nH]c(=O)n3C)n2CC(C)C)n1	1.3	1.3	1	-34	3
O=C1NN=C(c2ccc(Cl)cc2)CC1c1cccc(Cl)c1 (stereo not given)	0.8	1.3	0.3	18	68*
CCn1ccc(C(=O)NC2=C(C#N)CCC2)n1	0.9	1.2	0.9	6	10
O=C(N/N=C/c1c(Cl)cccc1Cl)c1ccc(F)cc1	1.1	0.8	0.7	-10	28
O=C(Cn1nnc(-c2cccs2)n1)OC1CCCCC1	0.6	0.9	0.7	37	28
CCCCNC(=O)C1CCCN1C(=O)Nc1cccc(OC)c1 (stereo not given)	1.1	1.1	1.1	-8	-7
SMILES	CYP2C9 activ	PLAP activator	CYP2C19 activ	CYP2C9 inh	CYP2C19 inh
COc1cccc(N(C(=O)c2ccco2)c2nc(-c3sc(NC(=O)c4ccco4)nc3C)cs2)c1	0.5	1.1	0.6	55*	41
COc1ccccc1N(CC(=O)NC1CCCC1)C(=O)CCC(=O)Nc1cc(C)on1	0.3	1.4	0.4	65*	63*
CC(=O)C1=C(C)OC(N)=C(C#N)C1c1ccncc1 (stereo not given)	0.8	1	1	17	2
C=CCc1cccc2cc(C(=O)OCC(=O)c3ccccc3)c(=O)oc12	2.9*	0.8	1.1	-187	-13
CCN1CCN(c2nc(-c3ccncc3)nc3ccccc23)CC1	0.7	1.1	0.5	30	51*
CCN1CCN(C(c2ccccn2)c2c(NC(=O)c3ccccc3)sc(C)c2C)CC1 (stereo not given)	0.9	1.5	1	8	-2
Clc1ccc(Cl)c(-c2ccc(/C=N/c3ncn[nH]3)o2)c1	2.9*	0.9	1	-187	4
